In PubChem BioAssay AID1159580 (chemical genetic matrix, 2015):
About 2,000 (36%) of roughly 5,500 compounds were called active. Inconclusive results (about 18%) are left out. Rule as the data show it: active = normalized growth mostly below about 0.91 (no sharp cut-off); inconclusive = no clear call, values can overlap the other calls; inactive = mostly above about 0.92. Some of the results follow.

Assay: chemical genetic growth profiling, strain panel (AID 1159580);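 also: tested at 20 µM; growth read once vehicle control cultures reached saturation at 30 °C; 1 = growth at the plate median or of vehicle wells; lower values mean less growth of the strain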
Details: S. cerevisiae deletion strains, growth OD

Measured: normalized growth

CN1CCC(=C2c3ccccc3CCc3sccc32)CC1
inactive: locus YAL021C, strain ccr4, stronger effect = lower value 0.91 | locus YAL026C, strain drs2, stronger effect = lower value 0.956 | locus YAL030W, strain snc1, stronger effect = lower value 0.987 | locus YBL061C, strain skt5, stronger effect = lower value 0.967 | locus YBR009C, strain hhf1, stronger effect = lower value 0.986 | locus YBR023C, strain chs3, stronger effect = lower value 0.969 | locus YBR171W, strain sec66, stronger effect = lower value 0.961 | locus YBR231C, strain swc5, stronger effect = lower value 0.965 | locus YBR279W, strain paf1, stronger effect = lower value 0.959 | locus YCL011C, strain gbp2, stronger effect = lower value 0.958 | locus YCL016C, strain dcc1, stronger effect = lower value 0.948 | locus YCL069W, strain vba3, stronger effect = lower value 0.977 | locus YCR088W, strain abp1, stronger effect = lower value 0.979 | locus YDL005C, strain med2, stronger effect = lower value 0.968 | locus YDL040C, strain nat1, stronger effect = lower value 0.98 | locus YDR001C, strain nth1, stronger effect = lower value 0.96 | locus YDR069C, strain doa4, stronger effect = lower value 0.905 | locus YDR137W, strain rgp1, stronger effect = lower value 1.08 | locus YDR159W, strain sac3, stronger effect = lower value 0.952 | locus YDR195W, strain ref2 0.954 | locus YDR297W, strain sur2, stronger effect = lower value 0.976 | locus YDR334W, strain swr1, stronger effect = lower value 0.972 | locus YDR335W, strain msn5, stronger effect = lower value 0.949 | locus YDR392W, strain spt3, stronger effect = lower value 0.93 | locus YEL003W, strain gim4, stronger effect = lower value 0.982 | locus YEL037C, strain rad23, stronger effect = lower value 0.975 | locus YEL061C, strain CIN8 (second series), stronger effect = lower value 0.967 | locus YER015W, strain faa2, stronger effect = lower value 0.967 | locus YER016W, strain bim1, stronger effect = lower value 0.995 | locus YER111C, strain swi4, stronger effect = lower value 0.954 | locus YER155C, strain BEM2 (second series), stronger effect = lower value 0.933 | locus YFR010W, strain ubp6, stronger effect = lower value 0.961 | locus YGL167C, strain pmr1, stronger effect = lower value 0.969 | locus YGL173C, strain kem1, stronger effect = lower value 0.972 | locus YGL227W, strain vid30, stronger effect = lower value 0.941 | locus YGL240W, strain doc1, stronger effect = lower value 0.998 | locus YGL253W, strain hxk2, stronger effect = lower value 0.977 | locus YHR027C, strain rpn1, stronger effect = lower value 0.954 | locus YHR030C, strain SLT2, stronger effect = lower value 0.943 | locus YHR079C, strain IRE1, stronger effect = lower value 0.97 | locus YHR142W, strain chs7, stronger effect = lower value 0.951 | locus YJL092W, strain hpr5, stronger effect = lower value 0.975 | locus YJL095W, strain BCK1 (second series), stronger effect = lower value 0.973 | locus YJL095W, strain BCK1, stronger effect = lower value 1.02 | locus YJL115W, strain asf1, stronger effect = lower value 0.922 | locus YJL129C, strain trk1, stronger effect = lower value 0.967 | locus YJL154C, strain vps35, stronger effect = lower value 0.968 | locus YJL164C, strain tpk1, stronger effect = lower value 0.968 | locus YJL166W, strain qcr8, stronger effect = lower value 0.98 | locus YJR066W, strain TOR1, stronger effect = lower value 0.941 | locus YKL160W, strain elf1, stronger effect = lower value 0.935 | locus YKR026C, strain gcn3, stronger effect = lower value 0.966 | locus YKR091W, strain srl3, stronger effect = lower value 0.964 | locus YLL001W, strain dnm1, stronger effect = lower value 0.987 | locus YLL026W, stronger effect = lower value 0.982 | locus YLL041C, strain sdh2, stronger effect = lower value 0.961 | locus YLR027C, strain aat2, stronger effect = lower value 0.95 | locus YLR113W, strain HOG1, stronger effect = lower value 1.01 | locus YLR221C, strain rsa3, stronger effect = lower value 0.997 | locus YLR258W, strain gsy2, stronger effect = lower value 0.966 | locus YLR262C, strain YPT6 (second series), stronger effect = lower value 1.01 | locus YLR320W, strain mms22, stronger effect = lower value 0.98 | locus YLR342W, strain FKS1, stronger effect = lower value 0.973 | locus YLR357W, strain rsc2, stronger effect = lower value 0.946 | locus YLR370C, strain arc18, stronger effect = lower value 0.96 | locus YLR384C, strain iki3, stronger effect = lower value 0.967 | locus YML120C, strain ndi1, stronger effect = lower value 0.97 | locus YMR058W, strain fet3, stronger effect = lower value 0.955 | locus YMR125W, strain sto1, stronger effect = lower value 0.933 | locus YMR129W, stronger effect = lower value 0.979 | locus YMR205C, strain PFK2, stronger effect = lower value 0.958 | locus YMR231W, strain pep5, stronger effect = lower value 0.979 | locus YNL071W, strain lat1, stronger effect = lower value 0.958 | locus YNL183C, strain NPR1, stronger effect = lower value 0.97 | locus YNL209W, strain ssb2, stronger effect = lower value 0.962 | locus YNL248C, strain rpa49, stronger effect = lower value 0.955 | locus YNL322C, strain KRE1 (second series), stronger effect = lower value 0.936 | locus YNR049C, strain mso1, stronger effect = lower value 0.97 | locus YOR001W, strain rrp6, stronger effect = lower value 0.948 | locus YOR070C, strain gyp1, stronger effect = lower value 0.98 | locus YOR080W, strain dia2, stronger effect = lower value 0.975 | locus YOR083W, strain WHI5, stronger effect = lower value 0.913 | locus YOR106W, strain vam3, stronger effect = lower value 0.889 | locus YOR231W, strain MKK1, stronger effect = lower value 0.969 | locus YOR265W, strain rbl2, stronger effect = lower value 0.969 | locus YOR270C, strain vph1, stronger effect = lower value 0.872 | locus YOR290C, strain snf2, stronger effect = lower value 0.916 | locus YPL051W, strain arl3, stronger effect = lower value 0.956 | locus YPL078C, strain atp4, stronger effect = lower value 0.957 | locus YPL106C, strain sse1, stronger effect = lower value 0.942 | locus YPL240C, strain hsp82, stronger effect = lower value 0.967 | locus YPL256C, strain CLN2, stronger effect = lower value 0.963
active: locus YHR013C, strain ard1, stronger effect = lower value 0.842
